# From ChEMBL document CHEMBL3988442, “University of Dundee, Small-Polar-MMV Screening Library” (2021)
# The whole screen tested about 69,000 compounds, of which about 1,000 (1.4%) showed an effect of 50% or more. What follows is part of a selection rich in strong results, with near analogues and random picks from the rest.
# Tested on: Leishmania donovani
# Assay: Leishmania intramacrophage assay
# Type: functional, organism-based
# Set-up: scale not given: in the data most compounds retested in dose-response had high values
Structure (SMILES),"Percent Effect (30 µM, 30.03 µM)","Percent Effect (30.3 µM, […])"
CCN(C(=O)c1ccc(-n2ncc(C#N)c2N)cc1)C1CCCC1,36.15%,–
COCC1c2c(cnn2C)CCN1C(=O)c1cccn1C.O=C(O)C(F)(F)F (centres undefined),–,51.46%
Cc1nc(NCCSc2ccccn2)c2c(C)noc2n1,–,23.02%
COc1ccc2c(c1)OCC(CNc1cc(N)nc(SC)n1)C2 (centres undefined),–,52.24%
CC1CCN(C(=O)C(C)N2CCc3[nH]nc(C(F)(F)F)c3C2)CC1 (centres undefined),–,13.32%
Cc1csc(CCCNC(=O)NC2CC(=O)N(C(C)(C)C)C2)n1 (centres undefined),–,22.59%
Cc1ccc(C(=O)N2CCC3(CCN(Cc4ccccn4)C3=O)C2)cn1 (centres undefined),–,50.83%
Cc1ccc2c(n1)N(CCN(C)C)CCN(C(=O)c1cccs1)C2.O=C(O)C(F)(F)F.O=C(O)C(F)(F)F,–,50.31%
c1ccc(OCCNC2CCN(c3ncccn3)CC2)cc1,–,4.504%
Cl.c1ccc(CCNc2cccc(C3CCCNC3)n2)cc1 (centres undefined),–,71.14%
CCOCC1CN(C(=O)c2cscn2)Cc2cn(C)nc21.O=C(O)C(F)(F)F (centres undefined),–,-0.7565%
Cc1nc(C2CCCNC2)cc(N(C)CCc2cn[nH]c2)n1 (centres undefined),–,29.46%
CC(Cc1cncs1)Nc1ncnc2cccc(F)c12 (centres undefined),–,50.92%
Cc1ccc(CN2CCc3nc(C(C)C)nc(O)c3CC2)s1,–,14.32%
CCN(CC)C(=O)c1ccn(COc2cc(C)cc(C)c2)n1,51.39%,–
CCN(CC)C(=O)c1nnn(Cc2ccccc2)c1OC,-25.11%,–
CCOC(=O)CNC(=O)c1cc2n(n1)CCCO2,–,10.49%
Cc1c(CNCc2nn(-c3ccccc3)c3c2CCC3)cc(C#N)n1C,–,49.86%
Cc1nn(-c2ccccn2)c(C)c1[C@@H]1C=C[C@@H](NC(=O)NC(C)C)C1,–,10.96%
CN1CCCN(C(=O)c2csc(-c3ccc(C(F)(F)F)cc3)n2)CC1,–,-34.88%
O=C(NCCc1cccs1)[C@H]1CO[C@H]2CCN(CC3CC3)C[C@H]2C1.O=C(O)C(F)(F)F,–,18.2%
O=C(c1cccnc1O)N1CCCN(c2cccnn2)CC1,–,3.038%
CCN(CC)C(=O)c1ccn(COc2ccccc2)n1,25.56%,–
COCCCNC(=O)Cc1nc(-c2ccncc2)n[nH]1,–,-25.69%
O=C(O)C1CN(c2cncc(Cc3ccccc3F)n2)C1,–,17.92%

Structure (SMILES),"Percent Effect (30 µM, 30.03 µM)","Percent Effect (30.3 µM, […])"
COCC1c2c(cnn2C)CCN1C(=O)c1cc(C)on1.O=C(O)C(F)(F)F (centres undefined),–,13.09%
CNc1nc(C(=O)N2C[C@H]3CC[C@@H]2CN(C2CCOCC2)C3)cs1,–,4.94%
Cc1cc(Nc2cnccn2)nc(C2CCCN(CCO)C2)n1 (centres undefined),–,56.31%
O=C(O)C(F)(F)F.O=C(O)C(F)(F)F.O=C(O)CN1CCCC2(CCN2Cc2cccc(F)c2)C1 (centres undefined),–,-0.8696%
CCOc1ccccc1NC(=O)CN(C)Cc1ccccc1Cl,–,52.93%
Cn1ccnc1C(=O)NC[C@@H]1OC[C@H]2CN(CC3CC3)CC[C@H]21.O=C(O)C(F)(F)F,–,33.21%
CCOCC(O)CN1CCN(C(=O)C2CCC2)CC1 (centres undefined),–,23.63%
Cn1cc(CN2CCC[C@]3(C[C@@H](Oc4ncccc4F)CO3)C2)cn1.O=C(O)C(F)(F)F.O=C(O)C(F)(F)F,–,62.31%
Cc1cc(N2CCC(O)CC2)nc(C)n1,–,1.581%
Cc1cnc(C(=O)N2CCCC3(CCN(c4cnn(C)c4)C3=O)C2)cn1 (centres undefined),–,-31.28%
CC1CCc2n[nH]c(C(=O)NCCCc3ccccn3)c2C1 (centres undefined),–,-2.29%
COCCN1CC[C@@H]2OC[C@H](C(=O)N(C)Cc3ccccn3)C[C@@H]2C1,–,34.37%
CCn1nccc1CN(C)C(=O)Cn1nc(C)cc1C,–,19.68%
O=C1C(NCc2nnc3n2CCCC3)CCN1CC(F)(F)F (centres undefined),-13.74%,–
Cc1cc(N2CCC(N(C)C(=O)c3ccc(C#N)cc3)CC2)nc(C)n1,–,14.71%
O=C1NCC(C(=O)N(Cc2cccc(Br)c2)C2CC2)N1 (centres undefined),–,-2.381%
CCOc1ccc(C(C)Nc2ncnc3c2CCNC3)cc1OCC (centres undefined),–,19.33%
CCc1nc(N)sc1C(=O)N1CCCC(COc2cccc(C)c2)C1 (centres undefined),–,-12.25%
COc1cccc(CN(C)C(=O)c2ccc(NC(C)=O)s2)c1OC,–,52.82%
Cc1ccc(C)c(CSc2nnc([C@@H](N)C(C)C)o2)c1.Cl,–,-10.46%
Cc1cc(C(=O)NC2CC(=O)N(C(C)C)C2=O)c(C)n1C(C)C (centres undefined),–,19.34%
O=C1CO[C@H]2CN(Cc3cccc4[nH]ccc34)C[C@@H]2N1C1CCOCC1,–,12.12%
CCc1nn(C)c(Cl)c1CN1C[C@@H](NC(=O)N(C)C)[C@H](C(C)C)C1,–,11.23%
CN1CCN(c2ncc3c(=O)n(-c4cccc(F)c4)c(=O)[nH]c3n2)CC1,19.86%,–
